Data on 18 compounds can be found in PubChem BioAssay (NCATS).

Inconclusive results are not listed. A number with no mark means an inactive call. Activity calls are given as the source filed them. Calls come from the whole dose curve; as a rule, active = well fitted curve in the direction sought with a large enough effect; inconclusive = small, poorly fitted or top-dose-only effect, or another doubt; inactive = no such curve, though single readings can be large; an effect the other way counts as inactive or inconclusive.

The target in test [1] is Phospholipid hydroperoxide glutathione peroxidase GPX4 (Homo sapiens) (UniProt P36969). As to the kind of experiment: Primary qHTS Assay for Inhibitors of Recombinant Selenoprotein Glutathione Peroxidase 4 (GPX4) (AID 1845192). Note: nearly all actives have a fitted effect of over 65% in size. Note: potency is the fitted concentration of half-maximal effect. An outline of the steps: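 NADPH consumption, followed by fluorescence at 340/450 nm between 0 and 15 min, reports GPX4 activity via coupled glutathione reductase (100 nM). Enzyme 200 nM was pre-exposed to compound 30 min; 0.5 mM cumene hydroperoxide and 1 mM GSH served as substrates.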
Sequence of Phospholipid hydroperoxide glutathione peroxidase GPX4 (Homo sapiens) (P36969 whole entry, looked up): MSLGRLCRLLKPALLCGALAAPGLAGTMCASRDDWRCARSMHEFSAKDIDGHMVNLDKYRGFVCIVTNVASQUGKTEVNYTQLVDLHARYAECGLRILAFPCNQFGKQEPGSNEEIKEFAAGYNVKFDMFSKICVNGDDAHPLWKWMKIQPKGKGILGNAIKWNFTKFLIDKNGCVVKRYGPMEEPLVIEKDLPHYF

Test [2] is described as follows: Quantitative High-Throughput drug screen in 47 multiple myeloma cell lines against the NCATS MIPE library collection: FR4_PLB cell viability assay (AID 1918924; note: nearly all actives have a fitted effect of over 35% in size; note: potency is the fitted concentration of half-maximal effect). An outline of the steps: (§1)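 Luminescent ATP measurement with CellTiter-Glo gives viability, scaled between DMSO-only wells (100%) and media-only wells (0%). Cells, 500 per well, faced library compounds for 48 hours at 37C.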

A short description of test [3]: Quantitative High-Throughput drug screen in 47 multiple myeloma cell lines against the NCATS MIPE library collection: EJM_DSMZ cell viability assay (AID 1918926; note: nearly all actives have a fitted effect of over 30% in size; note: potency is the fitted concentration of half-maximal effect). An outline of the steps: (§2)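 Myeloma cells (500 per well) were exposed to MIPE 4.0 compounds by pin transfer and incubated 48 hours at 37C, 5% CO2. Viability was read as ATP by CellTiter-Glo luminescence, normalised to DMSO (100%) and media-only (0%) wells.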

Test [4] is described as follows: Quantitative High-Throughput drug screen in 47 multiple myeloma cell lines against the NCATS MIPE library collection: ARP1_JJKsccF8 cell viability assay (AID 1918928; note: nearly all actives have a fitted effect of over 40% in size; note: potency is the fitted concentration of half-maximal effect). An outline of the steps:
(§3)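 Myeloma cells at 500 per well in 1536-well format treated with MIPE 4.0 library by pin transfer for 48 h at 37C, 5% CO2. Viability from ATP luminescence (CellTiter-Glo), normalized to DMSO (100%) and media-only (0%) wells.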

The nature of test [5]: Quantitative High-Throughput drug screen in 47 multiple myeloma cell lines against the NCATS MIPE library collection: ARD_JJKsccE7 cell viability assay (AID 1918929; note: potency is the fitted concentration of half-maximal effect). An outline of the steps:
as §2

The nature of test [6]: Quantitative High-Throughput drug screen in 47 multiple myeloma cell lines against the NCATS MIPE library collection: Karpas620_DSMZ cell viability assay (AID 1918959). Note: nearly all actives have a fitted effect of over 30% in size. Note: potency is the fitted concentration of half-maximal effect. The procedure, abridged: as §1
A short description of test [7]: Quantitative High-Throughput drug screen in 47 multiple myeloma cell lines against the NCATS MIPE library collection: JIM3_ECACC cell viability assay (AID 1918963; note: nearly all actives have a fitted effect of over 35% in size; note: potency is the fitted concentration of half-maximal effect). The procedure, abridged: as §1
The nature of test [8]: Quantitative High-Throughput drug screen in 47 multiple myeloma cell lines against the NCATS MIPE library collection: JIM1_ECACC cell viability assay (AID 1918964; note: potency is the fitted concentration of half-maximal effect). An outline of the steps:
as §2

Test [9] can be described thus: Quantitative High-Throughput drug screen in 47 multiple myeloma cell lines against the NCATS MIPE library collection: AMO1_DSMZ cell viability assay (AID 1918927; note: nearly all actives have a fitted effect of over 30% in size; note: potency is the fitted concentration of half-maximal effect). An outline of the steps:
as §2

Test [10] is described as follows: Quantitative High-Throughput drug screen in 47 multiple myeloma cell lines against the NCATS MIPE library collection: INA6_PLB cell viability assay (AID 1918965; note: nearly all actives have a fitted effect of over 55% in size; note: potency is the fitted concentration of half-maximal effect). An outline of the steps:
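Steps: seed 500 cells per well; pin-transfer MIPE 4.0 library; incubate 48 h at 37C, 5% CO2, humidified; add CellTiter-Glo, 5 min room temperature; read luminescence.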

Test [11] in a line: Quantitative High-Throughput drug screen in 47 multiple myeloma cell lines against the NCATS MIPE library collection: H1112_PLB cell viability assay (AID 1918967; note: nearly all actives have a fitted effect of over 30% in size; note: potency is the fitted concentration of half-maximal effect). An outline of the steps: as §2
Test [12] is described as follows: Quantitative High-Throughput drug screen in 47 multiple myeloma cell lines against the NCATS MIPE library collection: Delta47_JCRB cell viability assay (AID 1918925; note: nearly all actives have a fitted effect of over 45% in size; note: potency is the fitted concentration of half-maximal effect). The procedure, abridged:
as §2

Test [13] is described as follows: Quantitative High-Throughput drug screen in 47 multiple myeloma cell lines against the NCATS MIPE library collection: KMM1_JCRB cell viability assay (AID 1918960). Note: nearly all actives have a fitted effect of over 30% in size. Note: potency is the fitted concentration of half-maximal effect. An outline of the steps:
as §3

Test [14] in a line: Quantitative High-Throughput drug screen in 47 multiple myeloma cell lines against the NCATS MIPE library collection: JJN3_DSMZ cell viability assay (AID 1918966; note: nearly all actives have a fitted effect of over 50% in size). The procedure, abridged:
as §2

Test [15] can be described thus: Quantitative High-Throughput drug screen in 47 multiple myeloma cell lines against the NCATS MIPE library collection: KHM11_PLB cell viability assay (AID 1918962). Note: nearly all actives have a fitted effect of over 35% in size. Note: potency is the fitted concentration of half-maximal effect. The procedure, abridged: as §1

For `CCCCC(C)(C)[C@H](O)C=C[C@H]1[C@H](O)CC(=O)[C@H]1CC=CCCCC(=O)O`, the Potency entry in [1], in test [2], in [5], in test [6] and in [8] was “inactive” each time. The figures for the Potency in test [3], in test [4] and in test [7] were 5.9 µM (active), 23.5 µM (active) and 20.9 µM (active), respectively.
Turning to `CCCC1OC2C[C@@H]3[C@H]4CCC5=CC(=O)C=C[C@]5(C)[C@H]4C(O)C[C@]3(C)[C@]2(C(=O)CO)O1` (stereo partly drawn), the Potency entry in [1], in test [2], in test [9], in test [10] and in test [11] was “inactive” each time. Moreover, the Potency in test [3] is 11.8 µM (active); in test [4], 0.469 µM (active); in test [5], 0.0118 µM (active).
`C[C@@H](O[C@H]1OCCN(Cc2n[nH]c(=O)[nH]2)[C@@H]1c1ccc(F)cc1)c1cc(C(F)(F)F)cc(C(F)(F)F)c1`: the Potency entry in test [1] and in test [5] was “inactive” each time. Besides, the Potency was 29.6 µM (active) in [2]; 5.9 µM (active) in test [9]; 26.4 µM (active) in test [4]; 7.43 µM (active) in [6]; 23.5 µM (active) in test [7]; 20.9 µM (active) in [10].
For the compound `O=C(NC[C@H](O)CO)c1ccncc1Nc1ccc(I)cc1F`, in [1], the Potency entry was “inactive”. The Potency in test [12] is 11.8 µM (active); in [3], 18.7 µM (active); in [9] it was 5.26 µM (active); in test [4], 2.96 µM (active); in test [6] it was 0.0296 µM (active); in test [13], 6.62 µM (active). Besides, the results for the Potency in test [7], in test [8] and in test [11] were 14.8 µM (active), 2.35 µM (active) and 13.2 µM (active), respectively.
Regarding `Nc1ccn([C@@H]2O[C@H](CO)[C@@H](O)[C@H]2O)c(=O)n1`, the Potency result in test [1], in [2], in test [3], in [5], in test [13] and in test [14] was “inactive” in each case.
Consider `Cn1cc(-c2ccc3nnc(Sc4ccc5ncccc5c4)n3n2)cn1`, for which the Potency result in test [1], in test [2], in test [7] and in test [11] was “inactive” each time. Moreover, the figures for the Potency in test [12] and in test [6] were 0.469 µM (active) and 1.18 µM (active), respectively.
In the case of `COc1cc2ncn(-c3cc(OCc4ccccc4S(C)(=O)=O)c(C#N)s3)c2cc1OC`, the Potency entry in test [1], in test [12], in test [9], in test [5], in test [6] and in test [13] was “inactive” each time. In addition, the Potency result in [15] and in test [7] was “inactive” throughout. In addition, the Potency in test [3] and in [11] was 3.72 µM (active) each time.
Turning to `C#CCN(C)CC1=Cc2ccccc2Oc2ccccc21`, the Potency entry in test [1], in [2], in test [3], in test [4], in [6] and in [13] was “inactive” each time. For the same compound, the Potency result in [8] and in test [11] was “inactive” each time.
`C=C1c2cccc(O)c2C(O)=C2C(=O)[C@@]3(O)C(O)=C(C(N)=O)C(=O)[C@@H](N(C)C)[C@@H]3[C@@H](O)[C@H]12`: the Potency in [1] was 11.4 µM (active); in test [2] it was 16.6 µM (active); in test [3] it was 9.35 µM (active); in test [4], 23.5 µM (active); in test [7] it was 16.6 µM (active); in test [10] it was 13.2 µM (active). Further, the Potency in [11] was 11.8 µM (active). Besides, the Potency result in test [9], in test [6], in test [13] and in [15] was “inactive” in each case.
On to `C[C@]12CC[C@@H]3c4ccc(O)cc4CC[C@H]3[C@H]1[C@@H](O)[C@@H](O)[C@H]2O`, for which the Potency entry in test [1], in [2], in test [6], in test [13], in [7] and in test [11] was “inactive” each time.
On to `CN(C)N=Nc1nc[nH]c1C(N)=O`, for which the Potency result in test [1], in [2], in test [3], in test [7] and in test [11] was “inactive” each time. Also, the Potency in test [5] is 0.187 µM (active); in [13], 0.935 µM (active); in test [10], 2.64 µM (active).
On to `COc1ccnc(CS(=O)c2nc3ccc(OC(F)F)cc3[nH]2)c1OC` (stereo not drawn), for which the Potency in test [1] was 16.1 µM (active); in test [6], 29.6 µM (active). Moreover, the Potency result in test [2], in test [3], in test [9], in [13] and in [7] was “inactive” each time.
Regarding `COc1cccc(OC)c1-c1cc(C(=O)NC2(C(=O)O)C3CC4CC(C3)CC2C4)nn1-c1ccnc2cc(Cl)ccc12` (stereo not drawn), the Potency entry in [1], in [12], in test [3], in test [9], in test [5] and in test [6] was “inactive” throughout. Also, the Potency entry in [13], in test [15], in test [7] and in test [11] was “inactive” throughout.
Turning to `CCC[C@H](N[C@@H](C)C(=O)N1[C@@H]2CCCC[C@H]2C[C@H]1C(=O)O)C(=O)OCC`, the Potency entry in test [1], in test [2], in test [3], in test [4], in test [6] and in test [11] was “inactive” each time. For the same compound, in [7], the Potency was 14.8 µM (active).
Take `CN(C)c1ccccc1CN1CCCN(Cc2ccccc2N(C)C)C1c1ccncc1`: in test [1], the Potency result is “inactive”. Moreover, the Potency was 18.7 µM (active) in test [2]; 20.9 µM (active) in test [12]; 18.7 µM (active) in test [5]; 3.32 µM (active) in [15]; 23.5 µM (active) in test [10].
Regarding `OC(c1cc(C(F)(F)F)nc2c(C(F)(F)F)cccc12)C1CCCCN1` (stereo not drawn), in test [1], the Potency result is “inactive”. The Potency in test [12] was 26.4 µM (active); in test [3] it was 18.7 µM (active); in test [9] it was 18.7 µM (active); in test [13], 20.9 µM (active); in test [7], 18.7 µM (active); in test [11] it was 20.9 µM (active).
Take `NCC1CCC(C(=O)O)CC1` (stereo not drawn): the Potency entry in test [1], in [2], in test [3], in [9], in test [4] and in test [5] was “inactive” in each case. Moreover, the Potency result in test [6], in test [13], in [7], in test [10] and in [11] was “inactive” throughout. Besides, in test [15], the Potency was 4.18 µM (active).
As to `NC[C@H]1O[C@H](O[C@@H]2[C@@H](O)[C@@H](O[C@H]3O[C@H](CO)[C@@H](O)[C@H](N)[C@@H]3O)[C@H](N)C[C@@H]2N)[C@H](O)[C@@H](O)[C@H]1O`, the Potency entry in [1], in [2], in test [3], in test [9], in test [5] and in test [6] was “inactive” in each case. Moreover, the Potency entry in test [13], in test [15], in [7] and in test [11] was “inactive” throughout.
